Inconclusive results are not listed. A call without a number means that no potency is given here. Active and inactive are the calls of the source. The call rests on the fitted dose curve; in most records, active means well fitted activation curve with a large enough effect; inconclusive means small, poorly fitted or top-dose-only effect; inactive means no such curve, though single readings can be large or run the other way.
test: qHTS Multiplex Assay to Identify Dual Action Probes in a Cell Model of Huntington: Cytoprotection confirmation (ATP); conditions: PC12 HttQ103 induced, ATP luminescence 40 h; series mostly up to 46.1 µM
From the text: NIH Chemical Genomics Center [NCGC]
NIH Molecular Libraries Probe Production centers Network [MLPCN]
Assay Submitter (PI): Wei Zheng
Huntington's disease is a neurodegenerative disorder caused by a trinucleotide repeat expansion in Exon 1 of the Huntingtin gene. The CAG trinucleotide encodes glutamine and polyglutamine expansions cause cell death in selective areas of the brain. Huntington polyglutamine repeats have the tendency to form aggregates which are observable in later stages of the disease. The exact nature of the aggregates, whether toxic, protective, or insignificant, is unclear.
A stable PC12 cell line containing a gene fusion of Exon 1 of the Huntingtin gene linked to GFP under the control of the inducible ecdysone promoter were used as the cell-based model of Huntington Disease for high throughput screening. Exon 1 of the Huntingtin gene contained an expansion of 103 polyglutamines (Q103) which, when expressed, caused cell death and distinct, bright GFP aggregates. The amount of cell death and the size and intensity of GFP aggregates increased over time and induction level. The cell death were quantified with a measurement of ATP content in the cells. A maximal 40-50% of cell death was observed when the Huntington gene was induced in this cell line.
We optimized this assay in a homogeneous 1536 well format. A quantitative high throughput screen (qHTS) was conducted on the PC12 cells which were induced to express the toxic fusion construct. Small molecules which prevented cell death were identified by using a luminescent ATP quantification method (Perkin Elmer's ATPlite).
PC12 cells stably containing a construct with an ecdysone inducible promoter expressing GFP fused to the exon 1 of HTTQ103 (Huntington protein which containing a 103 ployglutamine expansion) were used.
NCGC Assay Protocol Summary:
Sequence, Parameter, Description
1, Reagent, 5 uL 1500 cells/well 1536 TC treated White clear bottom plate
2, Compound, 23 nL Tebufenozide inducer (100 nM final) to all columns
3, Compound, 23 nL 40 uM to 0.5 nM Libraries
5, Reagent, 5 ul ATPLite cell death assay reagent
6, Detector, 4 sec integration with a Viewlux Luminescent
Media consisted of phenol red free DMEM + 5% equine serum (Hyclone # SH30072.03 ), 5% supplemented Bovine Calf Serum (Hyclone # SH30074.03 ), 1x pen/strep, no G418

Question: For `Oc1cc(Cl)ccc1Oc1ccc(Cl)cc1Cl`, which Potency is on record?
Answer: inactive

Question: Which Potency does the source give for `O=C1C=C2C=CC3C[C@@]2(O1)C1CCCCN31` (stereo partly drawn) here?
Answer: 12.6 µM (active)

Question: Which Potency does the source give for `C[C@@]1(CO)[C@H](O)CC[C@@]2(C)[C@H]1CC[C@H]1C[C@@H]3C[C@@]12CC[C@]3(O)CO` here?
Answer: inactive

Question: Which Potency does the source give for `CCC(C)C(=O)OC1C(O)C2C(CN3CC(C)CCC3[C@]2(C)O)C2C[C@]34O[C@@]5(O)C(OC(=O)C(C)(O)CC)CCC3(C)C5C(OC(C)=O)C(OC(C)=O)C4[C@@]21O` (stereo partly drawn) here?
Answer: inactive

Question: Which Potency does the source give for `C[C@H]1CC[C@@]2(NC1)O[C@@H]1C[C@H]3[C@@H]4CC=C5C[C@@H](O)CC[C@]5(C)[C@@H]4CC[C@]3(C)[C@@H]1[C@@H]2C` here?
Answer: inactive

Question: Which Potency does the source give for `CC[C@]1(C2=NCCN2)Cc2ccccc2O1` here?
Answer: inactive

Question: For `O=C1C=C2C=C[C@H]3C[C@@]2(O1)[C@H]1CCCCN31`, which Potency is on record?
Answer: inactive

Question: With `O=C1C=C2C=C[C@H]3C[C@]2(O1)[C@@H]1CCCCN13` as the compound, how does the Potency read?
Answer: inactive
